This is a sample that favours compounds with a hit; in the whole collection about 27% have one here.
CYP2C9 activ: human CYP2C9 activators, primary screen, biochemical, luminescence | Cytochrome P450 2C9 (Homo sapiens), P11712 | recombinant CYP2C9, luciferin-H conversion; stronger effect = higher value; factor 1 = untreated enzyme, 0 = blocked | activation factor at 5 µM | 1.4% of 96,000 active | AID 1024, 2008;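 active = activation factor of 2 or more for CYP2C9 at a 5 µM dose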;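 also: 0 = sulfaphenazole-blocked wells and 1 = vehicle-only wells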
Target sequence (P11712 whole entry, looked up): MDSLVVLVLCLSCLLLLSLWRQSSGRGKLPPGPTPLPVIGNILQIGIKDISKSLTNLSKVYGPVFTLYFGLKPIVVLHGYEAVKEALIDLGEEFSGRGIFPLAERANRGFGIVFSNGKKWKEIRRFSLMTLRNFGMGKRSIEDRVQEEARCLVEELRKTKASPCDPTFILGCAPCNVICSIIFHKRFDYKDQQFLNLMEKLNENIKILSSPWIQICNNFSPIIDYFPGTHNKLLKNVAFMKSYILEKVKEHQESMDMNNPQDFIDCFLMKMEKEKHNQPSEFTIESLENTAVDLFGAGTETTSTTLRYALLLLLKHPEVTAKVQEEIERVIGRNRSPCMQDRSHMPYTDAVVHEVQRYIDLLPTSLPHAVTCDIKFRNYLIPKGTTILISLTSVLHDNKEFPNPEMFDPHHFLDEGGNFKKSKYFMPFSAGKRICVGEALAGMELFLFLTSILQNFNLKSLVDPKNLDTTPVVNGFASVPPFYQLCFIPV
sEH inh: soluble epoxide hydrolase inhibitors, primary screen, biochemical, human sEH | recombinant human sEH enzymatic activity assay | Bifunctional epoxide hydrolase 2 (Homo sapiens), P34913 | 0.34% of 91,000 active | inhibition, % at 2 µM; in the data active = inhibition above about 80%
sEH activator: soluble epoxide hydrolase activators, primary screen, biochemical, human sEH. AID 717, 2007. purified human sEH enzymatic activity, activator screen. activation, % at 2 µM. 0.04% of 91,000 active; in the data active = activation above about 37%
CYP2C9 inh: blockers of cytochrome P450 2C9 activity – biochemical, luminescence, ADME assay, primary screen | AID 777, 2007 | CYP2C9 Supersomes, luciferin-H conversion | P11712 | 20% of 96,000 active | inhibition, % at 5 µM;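 active = blocking of liver enzyme CYP2C9 beyond about 50% at 5 µM, limit read from the data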
CYP2C19 act: human CYP2C19 activators, primary screen, biochemical, luminescence. recombinant CYP2C19, luciferin-H EGE luminescence; stronger effect = higher value; 0 = fully inhibited enzyme, 1 = untreated enzyme. Cytochrome P450 2C19 (Homo sapiens), P33261. 96,000 tested, under 10 active. activation factor at 5 µM;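 active = activation factor of at least 2 at 5 µM in the primary screen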;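 also: 0 = wells with 2.5 mM tranylcypromine and 1 = vehicle-only wells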
CYP2C19 inhib: blockers of cytochrome P450 2C19 activity – biochemical, luminescence, ADME assay, primary screen | inhibition, % at 5 µM | P33261 | 21% of 96,000 active | CYP2C19 Supersomes, luciferin-H EGE luminescence, 30 min;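 active = CYP2C19 inhibition above a set limit at 5 µM in the primary screen, cut at about 50% in these data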;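 also: plate controls were negative control wells for no effect and 2.5 mM tranylcypromine positive control for full effect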
* = called active by the depositor; x = not tested or not shown.

SMILES	CYP2C9 activ	sEH inh	sEH activator	CYP2C9 inh	CYP2C19 act	CYP2C19 inhib
O=C(CSc1nnc(-c2ccncc2)n1Cc1ccco1)Nc1ccccc1Cl	0.1	-1.7	1.2	89.3*	0	97.3*
Cc1csc2ncc(C(=O)NCCc3ccccc3)c(=O)n12	1.2	x	x	-17.3	0.5	54.1*
CCS(=O)(=O)CCSC(=N)N	0.7	8.6	-5.8	34.0	0.8	17.4
NC(=O)C1CCN(c2oc(-c3ccccc3F)nc2S(=O)(=O)c2ccc(Cl)cc2)CC1	0.7	-3.8	6.1	29.1	0.5	51.9*
CC(C)OC(=O)C1CC=CCC1C(=O)Nc1ccc(Cl)cc1 (stereo unspecified)	0.5	3.9	-4.6	52.5*	0.1	91.3*
Cc1c(NC(=O)c2ccccc2NS(=O)(=O)c2ccc(Br)cc2)c(=O)n(-c2ccccc2)n1C	0.5	-2.2	5.9	45.2	1.1	-7.6
COc1ccc(-c2[nH]ncc2-c2ccc3c(c2)OCCO3)c(O)c1	0.3	x	x	66.5*	0.4	61.3*
CC(c1cccs1)N(Cc1ccco1)C(=O)Nc1ccc(Cl)c(Cl)c1 (stereo unspecified)	0	12.9	-10.9	96.7*	0.2	78.0*
CCOC(=O)Cc1nnc2c(Nc3ccccc3F)nc3nonc3n12	0.7	-5.4	3.8	26.7	1	2.2
c1ccc(OCCOc2ccccc2-c2nnco2)cc1	0.2	-25.4	25.4	75.3*	0.1	90.6*
c1ccc(CNCCN2CCNCC2)nc1	1	1.8	-1.2	1.7	1	-1.5
COc1ccc(CCC(=O)Nc2nc3c(s2)CN(C)CC3)cc1OC	0.9	-2.2	3.5	9.2	0.8	18.9
COc1ccc(CNC(=O)c2ccc3c(c2)N(C)C(=O)CS3=O)cc1 (stereo unspecified)	0.4	20.3	-21.3	63.6*	1	-3.3
Cc1cc(C)n(Cc2ccc(Cl)c(Cl)c2)c(=O)c1S(=O)(=O)c1ccccc1	1.1	6.2	-5.2	-8.1	1	2.1
O=C(CC(c1ccco1)C1CCCCC1=O)c1ccccc1 (stereo unspecified)	0.3	6.6	-10.5	74.3*	0.4	61.5*
COC(=O)c1cn(-c2ccccc2)nc1-c1ccccc1	0.8	-4.7	4.5	20.8	0.8	16.1
COc1ccc(Cl)cc1C(=O)Nc1ccc2c(c1)OCO2	3.3*	-13.8	12.1	-231.7	0.4	59.3*
CCCn1nnc(NC(=O)c2cccc(Cl)c2)n1	x	-6.5	5.9	x	x	x
O=C(COC(=O)c1ccccn1)c1ccc(Br)cc1	0.9	x	x	12.6	0.4	56.9*
COc1ccc(S(=O)(=O)N(C)c2ccc(C(N)=O)cc2)cc1	0.5	-9.3	7.9	49.8	0.6	44.4
Cc1ccc(S(=O)(=O)CCc2nnc(NC(=O)COc3cccc(C)c3)s2)cc1	0.9	8.0	-6.1	5.0	1	-4.1
Cc1cc(C)nc(N2CCCC(C(=O)NC3CCCC3)C2)n1 (stereo unspecified)	0.8	-8.6	10.0	21.2	0.4	58.0*
CCOC(=O)N1CCC(NC(=O)c2cnn3c(C(F)(F)F)cc(-c4cccc(OC)c4)nc23)CC1	0.4	x	x	57.5*	0.4	60.6*
COC(=O)C(Cc1cncn1COCc1ccccc1)NC(=O)OC(C)(C)C (stereo unspecified)	0.8	6.2	-3.3	24.9	0.6	36.4
CCn1c2ccccc2c2cc(NS(=O)(=O)c3ccc(C)cc3)ccc21	0.1	-10.0	10.2	86.1*	0.5	54.2*
SMILES	CYP2C9 activ	sEH inh	sEH activator	CYP2C9 inh	CYP2C19 act	CYP2C19 inhib
CSc1nc2nc(C)cc(-c3ccccc3)n2n1	1	55.5	-53.8	-0.7	1.1	-10.2
CC1=CC(C)(C)N(C(=O)CN2C(=O)c3ccccc3C2=O)c2ccccc21	0.1	x	x	86.7*	0.7	30.0
COc1cc(NC(=O)C2CCCC2)c(OC)cc1Cl	0.9	-7.6	8.9	9.3	0.4	64.9*
O=C(Nc1cccc(Cl)c1)N1CCSc2cc(Cl)ccc21	0.9	15.2	-13.0	6.1	1.1	-6.0
Cc1nn(-c2ccccc2)c2nc(N)c(C#N)c(-c3ccc(F)cc3)c12	0.2	-11.9	13.7	84.0*	1	2.2
CC1CCCC(N2CCN(C(=O)c3cccc(F)c3)CC2)C1 (stereo unspecified)	0.6	9.6	-9.5	42.0	0.1	88.7*
Cc1ccc(CCNC(=O)C2CCCN(c3nc4ccccc4o3)C2)cc1 (stereo unspecified)	0.5	x	x	50.4*	0.4	60.9*
Cc1ccc(-c2noc(CCCC(=O)N3CCOCC3)n2)cc1	0.9	x	x	5.1	0.8	17.7
Cc1cccc2c1N(CCCOc1ccc(C(C)(C)C)cc1)C(=O)C2=O	0.9	x	x	8.9	0.8	24.0
CCN(CC)c1ccc(NC(=O)c2cc(Cl)ccc2OC)cc1	2.9*	-1.2	-0.2	-192.4	0.8	23.6
COC(=O)c1cc2sccc2n1Cc1ccc(C)cc1	0.8	0.6	-2.3	17.5	0.9	5.6
CCOc1ccc(N(CC(=O)NCc2ccccc2)S(=O)(=O)c2c(C)noc2C)cc1	0.5	11.1	-9.0	46.2	0.1	91.2*
O=C(C=C1CCN(c2ncc(C(F)(F)F)cc2Cl)CC1)NNC(=O)Nc1ccc(Cl)cc1	0.8	-5.3	8.2	20.8	0.9	5.4
CC(=O)c1ccc(-n2nncc2C)cc1	0.9	-2.9	1.6	11.4	1	-2.8
Cc1ccccc1-n1nnnc1SCc1csc(-c2ccccc2)n1	0.1	15.6	-16.8	93.1*	0	96.6*
CCN(CC)C(=O)C(=O)c1cccn1-c1cccc(-n2cccc2C(=O)C(=O)N(CC)CC)c1C#N	0.7	6.8	-8.0	31.5	0.6	35.8
Cc1ccc(C2(C(F)(F)F)N=C3Sc4cc(C)ccc4N3C(=O)N2)cc1 (stereo unspecified)	0.8	-13.6	13.2	21.3	0.9	14.7
CCc1cccc(C)c1NC(=O)CSc1nnc(-c2cc3cc(Br)ccc3o2)n1CC	0.4	-0.7	1.8	56.2*	0.9	11.6
CCOc1ccccc1C1CC(c2ccc(Br)cc2)Nc2nc(N)nn21 (stereo unspecified)	0.8	-4.3	4.2	23.2	0.4	64.0*

From PubChem
